# IMPase inh: qHTS Assay for Identifying the Cell-Membrane Permeable IMPase Inhibitors | Inositol monophosphatase 1 (Rattus norvegicus), P97697 | 120,000 tested, under 10 active | inhibition (IP1 accumulation), % at 46.1 µM | CHO-M1 cells, IP1 accumulation, HTRF TR-FRET ratio; active = well fitted curve in the direction sought with a large enough effect in the signal ratio, not every such curve was filed as active; inconclusive = small, poorly fitted or top-dose-only effect, or a change in a side signal; inactive = no such curve, though single readings can be large or run the other way; the % refers to the signal ratio;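 note: cells stimulated with carbachol in lithium chloride buffer; plate controls were DMSO basal wells for no effect and reference inhibitor wells for full effect; higher means more IMPase inhibition seen as more IP1 and lower FRET ratio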
#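 The IP-One HTRF competitive assay in carbachol-stimulated CHO-M1 cells quantifies cellular IP1. Compounds spanned up to 46 uM final, and activity is expressed as AC50 from concentration-response fits of the ratio and donor data.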
# ALDH1A1 inh: qHTS Assay for Inhibitors of Aldehyde Dehydrogenase 1 (ALDH1A1); Purified ALDH1A1, NADH fluorescence, propionaldehyde substrate; 220,000 compounds, 7.3% hits; Aldehyde dehydrogenase 1A1 (Homo sapiens), P00352; Potency, µM (top dose mostly 75.3 µM), for inactives: at the highest dose activity, negative = inhibition, most hits filed as inhibitors; AID 1030, 2008; active = well fitted inhibition curve with a large enough effect, not every such curve was filed as active; inconclusive = small, poorly fitted or top-dose-only effect, or another doubt; inactive = no such curve, though single readings can be large or run the other way;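 note: potency is the fitted concentration of half-maximal effect; plate controls were no enzyme wells and a reference inhibitor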
# Target sequence (P00352 whole entry, looked up): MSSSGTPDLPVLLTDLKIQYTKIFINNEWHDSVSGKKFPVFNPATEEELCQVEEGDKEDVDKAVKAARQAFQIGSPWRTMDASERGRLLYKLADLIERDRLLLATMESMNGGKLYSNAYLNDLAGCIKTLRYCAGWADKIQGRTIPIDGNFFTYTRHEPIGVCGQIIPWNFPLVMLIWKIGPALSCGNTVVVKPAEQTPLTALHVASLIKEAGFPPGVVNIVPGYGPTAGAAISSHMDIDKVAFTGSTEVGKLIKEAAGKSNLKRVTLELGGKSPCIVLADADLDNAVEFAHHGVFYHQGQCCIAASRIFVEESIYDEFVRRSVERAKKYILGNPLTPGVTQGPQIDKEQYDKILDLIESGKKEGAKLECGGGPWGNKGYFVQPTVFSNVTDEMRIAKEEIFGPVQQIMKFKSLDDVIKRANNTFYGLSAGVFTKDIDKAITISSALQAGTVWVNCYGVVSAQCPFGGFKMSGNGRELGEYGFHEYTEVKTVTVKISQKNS
# HTT aggregate: qHTS Multiplex Assay to Identify Dual Action Probes in a Cell Model of Huntington: Aggregate Formation (GFP) | PC12 HttQ103-GFP aggregates, Acumen cytometry, 40 h | Potency, µM (highest dose often 46.1 µM), inactives show top-dose activity change, negative = inhibition, actives largely listed as inhibitors | 220,000 compounds, 1.1% hits | AID 1688, 2009; note: potency is the fitted concentration of half-maximal effect; % is set by controls: 0 for no effect and ±100 for the full control effect; nearly all actives have a fitted effect of over 60% in size
#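 Ecdysone-promoter PC12 model expressing HTT exon 1 Q103 fused to GFP, induced by tebufenozide at 100 nM final. Compounds titrated; aggregates sized 1–25 µm scored on a 488 nm laser cytometer.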
# HPGD block: qHTS Assay for Inhibitors of HPGD (15-Hydroxyprostaglandin Dehydrogenase); 15-hydroxyprostaglandin dehydrogenase [NAD(+)] (Homo sapiens), P15428; purified HPGD, NADH fluorescence kinetic, PGE2 substrate; Potency, µM, without a hit: at the top dose activity change, negative = inhibition, actives largely listed as inhibitors; 150,000 compounds, 4.3% hits; active = well fitted inhibition curve with a large enough effect, not every such curve was filed as active; inconclusive = small, poorly fitted or top-dose-only effect, or another doubt; inactive = no such curve, though single readings can be large or run the other way; note: potency is the fitted concentration of half-maximal effect; % is set by controls: 0 for no effect and ±100 for the full control effect
# Target sequence (P15428 whole entry, looked up): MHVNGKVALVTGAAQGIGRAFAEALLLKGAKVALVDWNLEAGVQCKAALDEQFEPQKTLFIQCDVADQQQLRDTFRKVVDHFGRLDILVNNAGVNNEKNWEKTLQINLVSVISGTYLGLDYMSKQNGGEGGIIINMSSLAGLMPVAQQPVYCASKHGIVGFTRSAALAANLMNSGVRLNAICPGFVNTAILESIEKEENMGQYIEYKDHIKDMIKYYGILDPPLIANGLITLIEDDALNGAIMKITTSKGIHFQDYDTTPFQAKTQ
#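 NADH formation kinetics: reaction with 30 uM PGE2 and 1 mM NAD+ (final), 20 nM enzyme, Tris-HCl pH 8 with Tween 20, after 15 min compound preincubation at room temperature. Fluorescence change, last versus first of five reads.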
# IMPase Li cell: qHTS Assay for Identifying the Cell-Membrane Permeable IMPase Inhibitors: Potentiation with Lithium; CHO-M1 cells, IP1 TR-FRET (IP-One), carbachol + lithium; Potency, µM (series often up to 59.4 µM), for the others: top-dose activity, negative = IMPase inhibition, actives largely listed as inhibitors; 210,000 compounds, 0.35% hits; AID 1457, 2008;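 note: IP1 builds up when IMPase is blocked and the TR-FRET signal falls; potency is the fitted concentration of half-maximal effect; plate controls were basal vehicle for no effect and high inhibitor control for full effect; nearly all actives have a fitted effect of over 50% in size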
#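 CHO-M1, 2000 cells/well, 16–30 h culture; cpd + low Li+, 30 min 37C; lysis with d2-IP1/Eu-anti-IP1 Ab, 10 min RT; TR-FRET 665/620 ratio and 620 channel; AC50 via Hill.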
# HTT cytoprotect: qHTS Multiplex Assay to Identify Dual Action Probes in a Cell Model of Huntington: Cytoprotection (ATP); AID 1471, 2008; PC12 HTT-Q103 induced, cytoprotection, ATP luminescence, 40 h; Potency, µM (highest dose often 56.4 µM), for the others: cytoprotection (ATP increase), hits mostly activators; 230,000 compounds, 0.14% hits; note: potency is the fitted concentration of half-maximal effect; % of control where 0% means no effect; nearly all actives have a fitted effect of over 45% in size
#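 Compounds added alongside 100 nM tebufenozide, which induces toxic Q103 huntingtin exon 1-GFP in stable PC12 cells; surviving cells quantified by luminescent ATP measurement. Medium: phenol red-free DMEM, 5% equine and 5% calf serum.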
# Starred values were filed as active, the others as inactive; ? = inconclusive; nt = no result shown; [ ] = another dose, or the depositor's remark. A selection: hits, their analogues and other compounds. The true share with any hit is near 9.4%. Unless noted, calls come from the whole dose curve; as a rule, active = well fitted curve in the direction sought with a large enough effect; inconclusive = small, poorly fitted or top-dose-only effect, or another doubt; inactive = no such curve, though single readings can be large; an effect the other way counts as inactive or inconclusive.
SMILES,IMPase inh,ALDH1A1 inh,HTT aggregate,HPGD block,IMPase Li cell,HTT cytoprotect
Cn1c(=O)c2c(nc(Oc3ccc4ccccc4c3)n2C)n(C)c1=O,6,?,1.4µM*,-20%,65%[38.3 µM],14%
Cc1nn(-c2ccccc2)c(Cl)c1C(=O)NCC(C)C,2,11%,-15%,10µM*,7%[38.3 µM],-21%
CC(=O)c1cccc(CN2CCN(Cc3ccc(C)cc3)C(CCO)C2)c1 (centres undefined),nt,9%,?,nt,11%,-22%
Oc1ccc2ccccc2c1N=Nc1ccccc1F,nt,nt,4%[9.22 µM],nt,nt,4%[10 µM]
COC(=O)[C@@]1(Cc2ccccc2)[C@H]2c3cc(C(=O)N(C)C)n(Cc4cc(C)n(C)n4)c3C[C@H]2CN1C(=O)c1ccccc1,nt,0%,nt,-12%,1%,4%
COc1cc(OC)cc(C(=O)Nc2ccc(S(=O)(=O)Nc3cc(C)nc(C)n3)cc2)c1,-3,5µM*,-8%,-28%,38%[38.3 µM],-9%
COc1ccccc1/C=N/NC(=O)c1ccc(Cn2nc([N+](=O)[O-])cc2C)cc1,nt,14µM*,13%,?,8%,nt
CCCNC(=O)c1ccc(C2SCC(=O)N2CCc2ccccc2)cc1 (centres undefined),nt,-8%,2%,13µM*,1%,nt
CCCc1cc2c(=O)c(-c3ccc4c(c3)OCCO4)c(C)oc2cc1OS(C)(=O)=O,7,0.35µM*,?,-12%,25%,1%[10 µM]
CCOc1ccc(NS(=O)(=O)c2ccc3c4c(cccc24)C(=O)N3)cc1,9,nt,nt,nt,nt,nt
Cc1nn(-c2ccccc2)c(Cl)c1/C=N/NC(=O)CCNc1n[nH]c(=O)[nH]c1=O,nt,nt,2%[9.22 µM],nt,nt,10%[10 µM]
CN(C)c1ccc(CNC2CC(C)(C)NC(C)(C)C2)cc1,0,?,13%,-10%,31%[38.3 µM],-16%
O=c1c2c(nc3c(-c4cccc(Br)c4)c[nH]n13)CCCC2,2,2%,3.5µM*,?,-2%,-37%[10 µM]
Cc1ccc(NC(=O)/C=C\C(=O)NCC(=O)O)cc1C,nt,5µM*,8%,-18%,-6%,nt
Cc1cc(Br)ccc1NC(=O)Cn1cc(S(=O)(=O)N2CCN(c3ccccc3F)CC2)c2ccccc2c1=O,0,nt,nt,nt,nt,nt
COc1cc(/C=C2\C(=O)N(c3ccccc3)N=C2C)ccc1Oc1ccc([N+](=O)[O-])cc1[N+](=O)[O-],nt,?,11%,13µM*,-7%,34%[10 µM]
O=C(Cn1cnc2ccccc2c1=O)Nc1ccc(-c2nnc3n2CCCCC3)cc1,-2,14µM*,-4%,13µM*,-5%[38.3 µM],0%
COc1ccc(CCCc2nnc(SCC(=O)Nc3cccc(F)c3C)o2)cc1,32,nt,nt,nt,nt,nt
COc1ccc(Oc2c(C)oc3c(CN4CCOCC4)c(O)ccc3c2=O)cc1,7,?,-16%,?,-26%[38.3 µM],1%
COc1ccc(-c2c(O)c3c(OC)c4c(cc3oc2=O)OC(C)(C)C=C4)cc1,nt,?,nt,-22%,6%,nt
O=C(CSc1nnc(NC2CCCCC2)s1)Nc1ccc2c(c1)C(=O)c1ccccc1C2=O,nt,13µM*,?,nt,2%,-86%
CN1CCN(C(=O)c2ccc3c(c2)NC(=O)C(C)(C)O3)CC1,?,-4%,-3%,8.9µM*,-23%[38.3 µM],-7%[10 µM]
O=C(NCC1CCN(S(=O)(=O)c2ccccc2)CC1)Nc1ccc(F)cc1F,nt,-1%,-2%[9.22 µM],nt,nt,-4%[10 µM]
COC1CCCCC1Nc1ccc(C)c(C)c1 (centres undefined),-7[0.369 µM],10µM*,?,-5%,-1%,?
COc1cc(C)c(Br)cc1S(=O)(=O)NCc1ccncc1,nt,-2%,17%,nt,12%,-18%
SMILES,IMPase inh,ALDH1A1 inh,HTT aggregate,HPGD block,IMPase Li cell,HTT cytoprotect
CC(C)C(OC(=O)c1cccs1)C(=O)NCc1ccc2c(c1)OCO2 (centres undefined),nt,-12%,nt,nt,10%,nt
CCOC(=O)C1CCN(C(=O)c2ccc(Br)o2)CC1,0,3.2µM*,-27%,-13%,26%[38.3 µM],4%
Cc1nnc(NC(=O)c2ccc(C)c(S(=O)(=O)N3CCOCC3)c2)s1,12,9%,20%,-7%,-5%[38.3 µM],2%
Oc1ccc(C=NCC2COc3ccccc3O2)cc1 (centres undefined),1,18µM*,-6%,-9%,5%[38.3 µM],0%
CCCCn1c(O)c(N=NC(=O)c2ccccc2NS(=O)(=O)c2cccs2)c2ccccc21,nt,11µM*,-8%,-13%,14%,12%[10 µM]
CC1CCCC(C)N1C(=O)CSc1nnc(-c2c[nH]c3ccccc23)o1 (centres undefined),-4,10µM*,11%,-23%,-9%[38.3 µM],-12%
CC(=O)c1ccc(Oc2nc3c(c(=O)n(C)c(=O)n3C)n2C)cc1,nt,8%,?,nt,-2%,?
O=c1[nH]c(=S)c2ncn(-c3ccccc3)c2[nH]1,nt,25µM*,-3%[9.22 µM],nt,nt,3%[10 µM]
O=C(NCCc1c[nH]c2ccccc12)c1cncc(Br)c1,nt,?,-22%,nt,-9%,-23%
Oc1ccccc1,nt,12%,nt,-10%,9%,7%
COc1ccc(CNC(=O)CCCc2ccccc2)cc1,nt,1.1µM*,-3%,-25%,-2%,-43%[10 µM]
Cc1ccnc(N2CCN(C(=O)CSc3nc4ccccc4nc3N3CCC(C)CC3)CC2)c1,nt,-2%,?,nt,6%,-57%
O=C(COc1ccccc1-c1ccccc1)NCc1ccco1,nt,7.1µM*,6%,nt,45%,-16%
Fc1ccc(N2CCN(C(=S)NCC3CCCO3)CC2)cc1 (centres undefined),nt,-7%,5%,nt,1%,-9%
CN(C)Cc1ccc(C(C)(C)C)cc1-c1cc(C(C)(C)C)ccc1CN(C)C,nt,-2%[13.5 µM],nt,-11%,-9%,8%[10 µM]
S=c1[nH]nc(COc2ccccc2)n1/N=C/c1ccc(Br)s1,3,?,11%,10µM*,12%[38.3 µM],-56%
COc1ccc(N(C(=O)COc2c(C)cccc2C)S(=O)(=O)c2ccc(Cl)cc2)cc1,1,nt,nt,nt,nt,nt
COC(=O)C/C=C/[C@@H](C)[C@H](O)c1ccccc1Br,nt,12%,nt,2%,20%,?
O=C(NN=C1CCCCCCC1)c1ccccn1,-5,-4%,4%,nt,nt,-14%
COCC(=O)Nc1ccccc1-c1ccccc1,nt,-10%,-3%,nt,0%,nt
